Source: PubChem BioAssay (National Center for Advancing Translational Sciences (NCATS))
JMJD2A Tudor inh: qHTS Assay for Inhibitors of JMJD2A-Tudor Domain. AlphaScreen JMJD2A-Tudor / H3K4me3 peptide binding. AID 504339, 2011. hit rate 4.4% among 390,000. Potency, µM (titrated, usually from 114 µM), for the others: top-dose activity change, negative = inhibition, hits mostly inhibitors. Lysine-specific demethylase 4A (Homo sapiens), O75164; further: on the % scale 0 is the no-effect control and ±100 the full control effect; nearly all actives have a fitted effect of over 50% in size
HP1b chromo inh: HTS for Inhibitors of HP1-beta Chromodomain Interactions with Methylated Histone Tails; AlphaScreen HP1-beta / biotin-H3K9me3 peptide binding; Potency, µM (titrated, usually from 114 µM), for the others: at the top dose activity change, negative = inhibition, hits mostly inhibitors; hit rate 0.56% among 390,000; further: nearly all actives have a fitted effect of over 70% in size
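AlphaScreen: HP1-beta (50 nM) preformed 30 min with biotin-H3(1-18)K9me3 peptide (50 nM) in PBS pH 7.4, 0.01% Tween-20. Compound added for 30 min at RT, then streptavidin donor/nickel chelate acceptor beads (10 ug/mL) for 30 min.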
G9a inh: qHTS Assay for Inhibitors of Histone Lysine Methyltransferase G9a. AID 504332, 2011. Potency, µM (top dose mostly 102 µM), without a hit: at the top dose activity, negative = inhibition, usual class: inhibitors. hit rate 8.8% among 350,000. G9a H3K9 monomethylation, AlphaScreen, 2 h; further: on the % scale 0 is the no-effect control and ±100 the full control effect; nearly all actives have a fitted effect of over 75% in size
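Using a bead-based AlphaScreen, monomethylated H3K9 product from 2 h room-temperature reactions (G9a 20 nM, peptide 500 nM, SAM 20 uM) was detected with 0.5 ug/mL rabbit anti-H3K9me1 antibody.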
L3MBTL1 block: qHTS Assay for the Inhibitors of L3MBTL1 | Lethal(3)malignant brain tumor-like protein 1 (Homo sapiens), Q9Y468 | AlphaScreen L3MBTL1–H3K9me1 peptide binding | Potency, µM (highest dose often 57.1 µM), without a hit: at the highest dose activity, negative = inhibition, usual class: inhibitors | hit rate 0.66% among 230,000; further: on the % scale 0 is the no-effect control and ±100 the full control effect; nearly all actives have a fitted effect of over 60% in size
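L3MBTL1 (50 nM) pre-complexed 30 min with biotinylated H3(1-15)K9me1 peptide (75 nM), then compounds added for 30 min at room temperature; AlphaScreen streptavidin donor/nickel chelate acceptor beads (10 ug/mL final) read after 30 min dark incubation.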
GLS inhibitor: qHTS for Inhibitors of Glutaminase (GLS); GLS enzymatic activity, qHTS titration; Potency, µM (highest dose often 45.5 µM), for the others: at the top dose activity change, negative = inhibition, usual class: inhibitors; Glutaminase kidney isoform, mitochondrial (Homo sapiens), O94925; hit rate 0.21% among 410,000; further: on the % scale 0 is the no-effect control and ±100 the full control effect
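Assay buffer: 45 mM KH2PO4 pH 8.2, 0.02% Tween-20. hKGA acts on L-glutamine (1 mM solution added); product glutamate is reported by an oxidase/peroxidase Amplex Red coupling, with fluorescence taken at baseline and 30 min.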
BAZ2B block: qHTS Assay for Inhibitors of BAZ2B. AlphaScreen BAZ2B-H3K14Ac peptide displacement. Potency, µM (series often up to 114 µM), for inactives: top-dose activity change, negative = inhibition, usual class: inhibitors. hit rate 4.4% among 360,000. AID 504333, 2011; further: on the % scale 0 is the no-effect control and ±100 the full control effect; nearly all actives have a fitted effect of over 60% in size
Target sequence (Q9UIF8 whole entry, looked up): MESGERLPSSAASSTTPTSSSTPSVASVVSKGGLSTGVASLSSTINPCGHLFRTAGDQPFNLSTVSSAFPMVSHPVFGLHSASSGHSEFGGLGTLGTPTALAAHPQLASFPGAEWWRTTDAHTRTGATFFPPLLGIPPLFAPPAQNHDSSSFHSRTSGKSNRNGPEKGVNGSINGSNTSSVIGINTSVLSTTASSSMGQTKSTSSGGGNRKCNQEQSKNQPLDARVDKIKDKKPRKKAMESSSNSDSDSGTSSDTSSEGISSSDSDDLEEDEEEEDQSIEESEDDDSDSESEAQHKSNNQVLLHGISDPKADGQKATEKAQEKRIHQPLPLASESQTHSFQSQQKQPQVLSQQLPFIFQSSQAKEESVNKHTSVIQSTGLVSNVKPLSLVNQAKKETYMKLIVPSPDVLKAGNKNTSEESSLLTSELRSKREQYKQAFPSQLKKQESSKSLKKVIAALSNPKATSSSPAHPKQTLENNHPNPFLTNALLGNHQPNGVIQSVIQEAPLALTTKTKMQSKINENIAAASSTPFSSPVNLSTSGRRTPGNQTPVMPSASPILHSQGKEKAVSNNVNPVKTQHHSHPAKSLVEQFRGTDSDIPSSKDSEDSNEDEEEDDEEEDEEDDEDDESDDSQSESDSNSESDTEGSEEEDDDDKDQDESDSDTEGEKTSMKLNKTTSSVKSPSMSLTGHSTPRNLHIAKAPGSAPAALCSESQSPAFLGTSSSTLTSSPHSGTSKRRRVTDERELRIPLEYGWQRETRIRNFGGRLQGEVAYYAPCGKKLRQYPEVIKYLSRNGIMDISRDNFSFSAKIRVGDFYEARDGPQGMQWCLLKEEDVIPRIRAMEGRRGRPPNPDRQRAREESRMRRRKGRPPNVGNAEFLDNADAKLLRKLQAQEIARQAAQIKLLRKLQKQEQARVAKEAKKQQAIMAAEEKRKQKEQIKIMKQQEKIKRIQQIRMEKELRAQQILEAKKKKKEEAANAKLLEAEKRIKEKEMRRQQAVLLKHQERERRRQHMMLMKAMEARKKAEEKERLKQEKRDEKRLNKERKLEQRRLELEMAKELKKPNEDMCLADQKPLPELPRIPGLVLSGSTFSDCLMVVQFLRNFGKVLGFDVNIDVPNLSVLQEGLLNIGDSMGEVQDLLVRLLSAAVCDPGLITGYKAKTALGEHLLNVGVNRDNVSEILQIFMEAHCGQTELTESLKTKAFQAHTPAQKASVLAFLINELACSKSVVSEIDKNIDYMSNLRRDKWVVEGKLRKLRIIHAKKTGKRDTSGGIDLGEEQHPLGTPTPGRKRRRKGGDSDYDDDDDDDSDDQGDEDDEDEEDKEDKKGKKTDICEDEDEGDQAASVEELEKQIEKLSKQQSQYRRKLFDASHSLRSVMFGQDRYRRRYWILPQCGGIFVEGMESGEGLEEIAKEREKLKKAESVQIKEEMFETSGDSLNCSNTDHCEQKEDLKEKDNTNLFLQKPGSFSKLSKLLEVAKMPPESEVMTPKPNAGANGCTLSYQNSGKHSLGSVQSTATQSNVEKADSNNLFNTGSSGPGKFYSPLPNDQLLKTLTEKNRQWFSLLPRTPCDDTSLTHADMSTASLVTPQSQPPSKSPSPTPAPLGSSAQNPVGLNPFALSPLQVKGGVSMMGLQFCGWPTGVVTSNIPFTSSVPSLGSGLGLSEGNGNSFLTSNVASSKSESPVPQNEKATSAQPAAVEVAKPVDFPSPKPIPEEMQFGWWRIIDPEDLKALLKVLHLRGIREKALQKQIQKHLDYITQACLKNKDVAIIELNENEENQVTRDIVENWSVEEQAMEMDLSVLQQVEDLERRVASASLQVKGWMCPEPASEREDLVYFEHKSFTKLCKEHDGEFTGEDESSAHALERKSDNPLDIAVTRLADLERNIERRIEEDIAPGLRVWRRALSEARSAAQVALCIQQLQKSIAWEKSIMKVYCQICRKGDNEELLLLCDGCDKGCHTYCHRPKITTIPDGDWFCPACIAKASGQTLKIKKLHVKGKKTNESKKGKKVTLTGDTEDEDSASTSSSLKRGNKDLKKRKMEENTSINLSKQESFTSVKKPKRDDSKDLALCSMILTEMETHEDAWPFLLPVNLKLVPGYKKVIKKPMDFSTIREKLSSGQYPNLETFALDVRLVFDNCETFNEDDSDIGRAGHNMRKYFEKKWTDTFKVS
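AlphaScreen luminescence quantifies BAZ2B engagement of H3K14Ac peptide; the protein and biotinylated peptide are both at 50 nM final, buffer PBS pH 7.4 with 0.01% Tween-20, all steps at room temperature.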
Starred values were filed as active, the others as inactive; ? = inconclusive; nt = no result shown; ! = not active in a repeat; [ ] = remark or other dose. Rows were chosen to be rich in hits. Some 10% of all compounds tested hit in one or more screens of this group. The call rests on the fitted dose curve; in most records, active means well fitted curve in the direction sought with a large enough effect; inconclusive means small, poorly fitted or top-dose-only effect, or another doubt; inactive means no such curve, though single readings can be large; an effect the other way counts as inactive or inconclusive. Potency means the concentration at half of the fitted maximal effect.

SMILES | JMJD2A Tudor inh | HP1b chromo inh | G9a inh | L3MBTL1 block | GLS inhibitor | BAZ2B block
COc1ccc(-n2c(=O)c3c4c(sc3n(Cc3ccc(C)cc3C)c2=O)CCC4)c(OC)c1 | -32% | -3% | ? | nt | 4% | ?
COC(=O)c1ccc(OCC(O)CNCC(c2ccc(OC)cc2)N(C)C)c(OC)c1 (stereo not given) | 1.8µM* | -25% | ? | nt | 26% | 50µM*
COc1cccc(-c2nc3c(C#N)c[nH]n3c2NC2CCCC2)c1OC | -10% | 28% | -4%[59 µM] | nt | ? | -12%
CCn1c(CC(C)C)n[nH]c1=S | ? | 33% | nt | 2% | 15% | 10%
CC(=O)Nc1ccc(SCC(=O)Nc2oc(C)c3c(C)n[nH]c(=O)c23)cc1 | -7% | 50% | 50µM* | -5% | 69% | 1%
CSc1cccc(NC(=S)N(CCCN2CCCC2)Cc2cccs2)c1 | ? | -10% | -4%[59 µM] | nt | 2% | ?
COc1ccc(-c2noc(CN(C(=O)COc3cc(C)c(Br)c(C)c3)C(C)C)n2)cc1 | -7% | 84% | 48%[59 µM] | nt | -7% | -3%
CCN(CC)CCC(c1ccc(N(C)C)cc1)c1c(OC)cc(OC)c2c(C)cc(=O)oc12 (stereo not given) | 35µM* | ? | nt | nt | nt | nt
Cc1ccc(S(=O)(=O)N2[C@@H](c3ccc(Cl)cc3)C(C(=O)O)=CC[C@H]2c2ccc(C(C)C)cc2)cc1 | -18% | 15% | 15%[2.33 µM] | -7% | 47% | 79µM*
O=[N+]([O-])c1ccc(S(=O)(=O)NCC(c2cccnc2)N2CCOCC2)cc1 (stereo not given) | -8% | 33% | -8% | nt | -3% | nt
O=C(Nc1ccc2oc(-c3ccncc3)nc2c1)c1ccc2c(c1)OCO2 | ? | 10% | ? | nt | -24% | ?
O=[N+]([O-])c1nn(-c2ccc3c(c2)OCCO3)n(O)c1=NC1CCCC1 | -19% | 3% | -48% | nt | 0% | -9%
COc1ccc(CCNC(=O)c2nc(-c3ccc(Cl)cc3)n3c2CCCCC3)c(OC)c1 | 18µM* | -23% | 13µM* | nt | 2% | 18µM*
CC(=O)c1cccc(NC(=O)CN2CCN(Cc3ccccc3)CC2)c1 | 0.79µM* | ? | 7.1µM* | -8% | 5% | ?
O=C(O)Cc1sc(Nc2ccccc2)nc1-c1ccccc1 | -20% | 13% | ? | nt | 2% | -24%
C/C(=C/c1oc2ccc(O)cc2c1[N+](=O)[O-])N(C)C | 2%[57.1 µM] | 2% | 79µM* | nt | -11% | ?
C/C(=N\Nc1ccccc1)c1c(O)cc(C)oc1=O | -12% | 48% | 2.5µM* | 2% | 67% | -13%
Cn1c(=O)n(Cc2ccccc2)c(=O)c2c1nc1n2CCCN1CCc1ccccc1 | ? | ? | 50µM* | nt | -7% | ?
CC(=O)Nc1ccc(NC2=C/C(=N/S(=O)(=O)c3cccs3)c3ccccc3C2=O)cc1 | 50µM* | 50µM* | 45µM* | ? | 1% | 3.5µM*
Cc1cccc(NC(=O)CN2C(=S)NC(C)(C)CC2C)c1C (stereo not given) | -3% | -4% | ? | 3% | 16% | 3%
CCOc1ccccc1CNC(=O)c1ccc(NC(=O)C2=C(C)OCCS2)cc1 | -34% | 29% | 32µM* | nt | -10% | ?
O=C(NC1CC1)C1=NOC(CNc2ncc(C(F)(F)F)cc2Cl)C1 (stereo not given) | -13% | 26% | 2% | nt | 0% | 4%
CCCCN1C(=O)/C(=C2\SC(N3CCCCC3)=NC2=O)c2ccccc21 | 56µM* | 16µM* | 16µM* | ? | -5% | -84%
O=C(CN1C(=O)C2(SCC(=O)N2c2ccc(F)cc2)c2ccccc21)NCCc1ccccc1 (stereo not given) | -17% | 22% | -10%[59 µM] | nt | 5% | 9%[57.1 µM]
Cn1c(-c2sc3ccccc3c2Cl)n[nH]c1=S | 22µM* | -27% | ? | nt | 2% | -12%
SMILES | JMJD2A Tudor inh | HP1b chromo inh | G9a inh | L3MBTL1 block | GLS inhibitor | BAZ2B block
COc1cc(/C=N/NC(=O)c2nonc2C)ccc1O | -6% | 16% | -8% | 5% | 4% | -23%
O=C1CSC(=S)N1/N=C/c1cc(Br)ccc1O | nt | nt | 10µM* | nt | nt | 5µM*
CCOc1cccc2oc(-c3ccccc3Cl)cc(=O)c12 | nt | nt | 19% | nt | nt | nt
CCOc1ccc(NC(=O)c2oc3ccccc3c2NC(=O)Cc2cccs2)cc1 | -10% | 39% | -1%[59 µM] | nt | -3% | -8%
COc1cc(/C=N/Nc2nc3ccccc3s2)ccc1OC(=O)c1ccccc1F | ? | -17% | 9%[59 µM] | -1% | 3% | ?
CCc1ccc(C(=O)c2cn(CC(=O)Nc3ccc4c(c3)OCO4)c3ccc(F)cc3c2=O)cc1 | -15% | 20% | -30%[59 µM] | nt | 1% | -6%
CNC(=O)c1ccc2nc(-c3ccco3)c(-c3ccco3)nc2c1 | 18µM* | 18µM* | nt | nt | nt | nt
C[N+]1(CC(=O)NNc2c3ccccc3nc3ccccc23)CCOCC1 | nt | nt | 50µM* | -5% | nt | ?
CCOc1ccccc1NC(=O)Cn1ncc2c([nH]c3ccccc32)c1=O | -17% | 24% | 31%[59 µM] | nt | -2% | 9%
Cc1ccn2c(Nc3ccccc3C)c(-c3ccccn3)nc2c1 | 45µM*! | ? | ? | nt | 14% | 22µM*
CC(=O)c1c(C)nc2ccccc2c1N | -10% | 32% | 20%[59 µM] | nt | 17% | 12%
C=CCn1c(-c2cccc3ccccc23)n[nH]c1=S | 19% | 18% | ? | nt | nt | -33%
COc1cc(C(=O)O)ccc1OCc1ccncc1 | 1% | 31% | 45µM* | -11% | -22% | -19%
CCc1cccc(NC(=O)c2cc3c(=O)n(Cc4ccc(OC)cc4)ccc3nc2C)c1 | -14% | 27% | -21%[59 µM] | nt | -2% | -8%
c1ccc(-c2n[nH]c3c2oc2ccccc23)cc1 | nt | nt | 9%[59 µM] | nt | nt | nt
O=C(COC(=O)CSc1cccc2cccc(Cl)c12)Nc1ncc(C(F)(F)F)cc1Cl | -35% | -5% | ? | ? | -1% | 50µM*
Cc1ccc(N/N=C(\Cc2nc3ccccc3[nH]2)c2ccccc2)cc1 | ? | ? | 7.1µM* | -1% | 5% | ?
